Source: publication PMC7862700, “An all-to-all approach to the identification of sequence-specific readers for epigenetic DNA modifications on cytosine”

Experiments:
Assay in all cases: DAPPL (digital affinity profiling via proximity ligation, sequencing); 10 mM Tris-HCl pH 7.5, 50 mM NaCl, 1 mM DTT, 4% glycerol, room temperature, 30 min; GST-TFs on glutathione beads, 16-mer random dsDNA library, 0.1% formaldehyde crosslink after washing; high values mean tight binding
Conditions in all cases: protein: recombinant; tags: N-terminal GST; dsDNA, one strand shown
ELK1 = target: T1, ELK1 (Homo sapiens, UniProt P19419 1-428)
T1 sequence: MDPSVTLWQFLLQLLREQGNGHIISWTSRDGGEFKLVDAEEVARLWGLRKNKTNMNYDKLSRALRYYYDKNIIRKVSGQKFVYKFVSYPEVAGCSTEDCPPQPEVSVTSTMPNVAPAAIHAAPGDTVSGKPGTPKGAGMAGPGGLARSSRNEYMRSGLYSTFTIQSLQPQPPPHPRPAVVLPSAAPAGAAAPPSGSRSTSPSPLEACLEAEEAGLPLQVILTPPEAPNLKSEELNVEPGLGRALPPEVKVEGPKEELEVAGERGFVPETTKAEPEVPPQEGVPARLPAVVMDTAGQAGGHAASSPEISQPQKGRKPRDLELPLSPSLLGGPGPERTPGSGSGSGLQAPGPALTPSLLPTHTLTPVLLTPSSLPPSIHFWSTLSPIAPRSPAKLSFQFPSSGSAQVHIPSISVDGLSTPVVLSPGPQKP
Procedure, shortened: (§1)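 GST fusions of human transcription factors were expressed in yeast and captured with glutathione beads. Once given DNA barcodes and pooled alongside a tag-only sample, they were incubated for 30 min at room temperature with 200 nmole of a random double-stranded 16-mer DNA library in Tris/NaCl/DTT/glycerol buffer, then washed, crosslinked (0.1% formaldehyde), proximity-ligated, PCR-amplified and sequenced on an Illumina NextSeq500. The binding signal of each hexamer is its read frequency for a factor divided by its frequency for the tag-only sample.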

GABPA = target: T2, GABPA (Homo sapiens, UniProt Q06546 1-454)
T2 sequence: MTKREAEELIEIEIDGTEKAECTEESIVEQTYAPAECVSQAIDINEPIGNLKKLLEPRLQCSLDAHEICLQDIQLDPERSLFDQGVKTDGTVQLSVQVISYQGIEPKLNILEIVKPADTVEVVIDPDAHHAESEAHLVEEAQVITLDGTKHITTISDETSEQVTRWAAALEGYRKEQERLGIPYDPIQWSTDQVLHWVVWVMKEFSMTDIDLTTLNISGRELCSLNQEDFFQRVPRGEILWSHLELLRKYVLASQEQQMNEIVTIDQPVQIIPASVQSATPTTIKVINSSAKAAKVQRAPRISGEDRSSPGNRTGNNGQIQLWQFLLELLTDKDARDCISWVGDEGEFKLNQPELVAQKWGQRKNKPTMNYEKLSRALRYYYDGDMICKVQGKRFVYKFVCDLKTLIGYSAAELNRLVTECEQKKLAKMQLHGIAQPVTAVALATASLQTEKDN
Procedure, shortened: as §1

ELF1 = ELF1 (Homo sapiens, UniProt P32519 1-619)
ELF1, sequence (P32519 whole entry): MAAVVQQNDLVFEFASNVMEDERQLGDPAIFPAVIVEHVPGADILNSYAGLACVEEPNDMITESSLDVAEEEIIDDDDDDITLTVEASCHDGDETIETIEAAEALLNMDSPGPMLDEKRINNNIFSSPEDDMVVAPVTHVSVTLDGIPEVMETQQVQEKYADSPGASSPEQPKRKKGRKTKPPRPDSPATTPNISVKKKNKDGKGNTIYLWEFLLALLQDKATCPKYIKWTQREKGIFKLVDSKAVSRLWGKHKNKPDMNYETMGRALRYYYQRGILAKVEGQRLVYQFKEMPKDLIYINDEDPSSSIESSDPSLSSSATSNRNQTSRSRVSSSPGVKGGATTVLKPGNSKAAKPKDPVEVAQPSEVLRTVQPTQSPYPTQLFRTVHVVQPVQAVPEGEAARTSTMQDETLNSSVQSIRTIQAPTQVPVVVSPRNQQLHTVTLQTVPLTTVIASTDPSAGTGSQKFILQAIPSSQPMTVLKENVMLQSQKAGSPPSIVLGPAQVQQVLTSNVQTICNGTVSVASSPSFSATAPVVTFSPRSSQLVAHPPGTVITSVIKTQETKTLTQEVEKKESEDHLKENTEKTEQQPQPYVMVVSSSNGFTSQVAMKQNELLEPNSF
Procedure, shortened: as §1

EHF = target: T3, EHF (Homo sapiens, UniProt Q9NZC4 1-300)
T3 sequence: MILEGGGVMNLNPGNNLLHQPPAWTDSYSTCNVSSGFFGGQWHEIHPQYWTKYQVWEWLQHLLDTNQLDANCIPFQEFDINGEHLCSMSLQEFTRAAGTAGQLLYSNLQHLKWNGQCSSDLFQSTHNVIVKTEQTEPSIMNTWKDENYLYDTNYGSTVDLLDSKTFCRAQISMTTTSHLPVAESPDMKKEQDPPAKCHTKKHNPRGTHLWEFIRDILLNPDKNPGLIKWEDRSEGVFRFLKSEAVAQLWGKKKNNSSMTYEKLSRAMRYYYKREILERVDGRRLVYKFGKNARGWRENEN
Procedure, shortened: as §1

SPIB = SPIB (Homo sapiens, UniProt Q01892 1-262)
SPIB, sequence (Q01892 whole entry): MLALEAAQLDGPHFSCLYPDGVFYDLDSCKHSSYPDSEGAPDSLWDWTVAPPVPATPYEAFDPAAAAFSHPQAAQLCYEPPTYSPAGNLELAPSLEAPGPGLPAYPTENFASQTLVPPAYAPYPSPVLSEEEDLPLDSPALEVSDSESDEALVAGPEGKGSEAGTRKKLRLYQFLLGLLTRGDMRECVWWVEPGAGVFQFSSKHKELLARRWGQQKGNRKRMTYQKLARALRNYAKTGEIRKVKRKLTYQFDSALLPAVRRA
Procedure, shortened: as §1

ETV5 = ETV5 (Homo sapiens, UniProt P41161 1-510)
ETV5, sequence (P41161 whole entry): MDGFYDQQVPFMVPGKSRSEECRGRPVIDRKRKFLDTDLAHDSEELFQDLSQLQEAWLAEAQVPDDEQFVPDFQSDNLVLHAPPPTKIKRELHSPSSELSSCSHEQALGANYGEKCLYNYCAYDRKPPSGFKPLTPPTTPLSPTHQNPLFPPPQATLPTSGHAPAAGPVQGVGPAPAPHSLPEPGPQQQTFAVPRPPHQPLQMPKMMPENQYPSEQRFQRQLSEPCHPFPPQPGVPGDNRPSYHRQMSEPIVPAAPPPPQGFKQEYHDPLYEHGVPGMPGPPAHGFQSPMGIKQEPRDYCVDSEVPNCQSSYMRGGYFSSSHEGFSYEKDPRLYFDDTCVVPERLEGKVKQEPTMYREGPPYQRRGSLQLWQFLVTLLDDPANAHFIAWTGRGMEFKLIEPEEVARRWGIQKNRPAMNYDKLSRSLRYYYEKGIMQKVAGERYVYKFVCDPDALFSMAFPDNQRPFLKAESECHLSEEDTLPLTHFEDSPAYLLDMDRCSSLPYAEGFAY
Procedure, shortened: as §1

SPIC = target: T4, SPIC (Homo sapiens, UniProt Q8N5J4 1-248)
T4 sequence: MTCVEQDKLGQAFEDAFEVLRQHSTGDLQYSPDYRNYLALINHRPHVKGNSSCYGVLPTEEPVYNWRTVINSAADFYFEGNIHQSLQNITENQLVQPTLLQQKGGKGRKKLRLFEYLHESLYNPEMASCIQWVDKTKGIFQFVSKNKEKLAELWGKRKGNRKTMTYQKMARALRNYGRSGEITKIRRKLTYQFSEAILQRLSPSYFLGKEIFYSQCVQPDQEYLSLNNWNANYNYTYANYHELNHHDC
Procedure, shortened: as §1

ELF4 = ELF4 (Homo sapiens, UniProt Q99607 1-663)
ELF4, sequence (Q99607 whole entry): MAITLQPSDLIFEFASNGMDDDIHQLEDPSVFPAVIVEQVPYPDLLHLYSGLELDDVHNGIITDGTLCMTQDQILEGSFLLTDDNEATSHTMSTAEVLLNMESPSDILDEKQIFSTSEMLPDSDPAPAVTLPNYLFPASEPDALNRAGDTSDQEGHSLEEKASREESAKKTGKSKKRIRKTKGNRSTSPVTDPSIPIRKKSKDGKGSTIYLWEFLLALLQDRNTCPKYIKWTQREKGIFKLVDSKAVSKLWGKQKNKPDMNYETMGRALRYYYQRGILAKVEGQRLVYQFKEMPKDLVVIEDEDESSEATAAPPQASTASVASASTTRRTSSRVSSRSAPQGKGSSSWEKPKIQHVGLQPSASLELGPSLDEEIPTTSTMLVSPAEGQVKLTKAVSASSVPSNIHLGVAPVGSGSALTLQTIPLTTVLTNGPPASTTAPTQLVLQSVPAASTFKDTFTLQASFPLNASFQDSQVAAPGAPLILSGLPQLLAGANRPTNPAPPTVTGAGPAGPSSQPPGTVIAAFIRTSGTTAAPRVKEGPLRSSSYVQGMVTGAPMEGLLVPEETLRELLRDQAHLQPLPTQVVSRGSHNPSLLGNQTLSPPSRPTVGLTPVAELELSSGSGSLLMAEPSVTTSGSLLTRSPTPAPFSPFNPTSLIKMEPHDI
Procedure, shortened: as §1

ELK4 = target: T5, ELK4 (Homo sapiens, UniProt P28324-2 1-405)
T5 sequence: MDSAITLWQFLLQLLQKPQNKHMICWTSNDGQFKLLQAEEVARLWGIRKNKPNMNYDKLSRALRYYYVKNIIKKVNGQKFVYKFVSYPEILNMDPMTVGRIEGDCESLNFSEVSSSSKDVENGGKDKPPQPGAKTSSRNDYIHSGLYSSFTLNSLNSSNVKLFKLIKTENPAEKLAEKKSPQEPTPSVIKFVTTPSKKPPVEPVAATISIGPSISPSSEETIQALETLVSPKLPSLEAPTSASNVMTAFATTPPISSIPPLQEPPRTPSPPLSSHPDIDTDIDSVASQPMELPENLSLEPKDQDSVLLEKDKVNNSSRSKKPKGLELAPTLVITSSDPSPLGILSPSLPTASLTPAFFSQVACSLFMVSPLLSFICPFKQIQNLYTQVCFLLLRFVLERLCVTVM
Procedure, shortened: as §1

ELF3 = target: T6, ELF3 (Homo sapiens, UniProt P78545 1-371)
T6 sequence: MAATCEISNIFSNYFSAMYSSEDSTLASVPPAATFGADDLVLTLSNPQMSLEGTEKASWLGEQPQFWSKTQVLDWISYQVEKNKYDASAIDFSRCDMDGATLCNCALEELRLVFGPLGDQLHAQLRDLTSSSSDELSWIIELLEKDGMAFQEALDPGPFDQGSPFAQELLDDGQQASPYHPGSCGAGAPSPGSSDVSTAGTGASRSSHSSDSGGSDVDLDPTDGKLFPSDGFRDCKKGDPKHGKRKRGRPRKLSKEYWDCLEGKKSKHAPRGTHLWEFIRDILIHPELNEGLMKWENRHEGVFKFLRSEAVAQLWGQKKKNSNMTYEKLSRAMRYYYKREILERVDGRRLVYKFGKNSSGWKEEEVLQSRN
Procedure, shortened: as §1

ETV1 = ETV1 (Homo sapiens, UniProt P50549 1-477)
ETV1, sequence (P50549 whole entry): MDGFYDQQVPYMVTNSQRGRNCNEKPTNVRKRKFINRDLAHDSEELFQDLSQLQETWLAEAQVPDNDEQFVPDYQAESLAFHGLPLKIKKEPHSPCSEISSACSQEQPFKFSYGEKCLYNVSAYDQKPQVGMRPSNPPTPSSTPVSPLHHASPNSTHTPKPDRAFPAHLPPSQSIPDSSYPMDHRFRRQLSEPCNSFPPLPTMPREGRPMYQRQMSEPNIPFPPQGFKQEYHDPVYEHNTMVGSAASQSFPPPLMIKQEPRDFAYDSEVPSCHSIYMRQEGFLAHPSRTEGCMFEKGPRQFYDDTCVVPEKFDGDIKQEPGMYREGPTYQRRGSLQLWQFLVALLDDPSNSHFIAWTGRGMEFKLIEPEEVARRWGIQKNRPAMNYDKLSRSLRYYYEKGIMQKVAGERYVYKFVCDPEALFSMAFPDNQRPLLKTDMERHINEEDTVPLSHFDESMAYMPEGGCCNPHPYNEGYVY
Procedure, shortened: as §1

ETV3L = target: T7, ETV3L (Homo sapiens, UniProt Q6ZN32 1-361)
T7 sequence: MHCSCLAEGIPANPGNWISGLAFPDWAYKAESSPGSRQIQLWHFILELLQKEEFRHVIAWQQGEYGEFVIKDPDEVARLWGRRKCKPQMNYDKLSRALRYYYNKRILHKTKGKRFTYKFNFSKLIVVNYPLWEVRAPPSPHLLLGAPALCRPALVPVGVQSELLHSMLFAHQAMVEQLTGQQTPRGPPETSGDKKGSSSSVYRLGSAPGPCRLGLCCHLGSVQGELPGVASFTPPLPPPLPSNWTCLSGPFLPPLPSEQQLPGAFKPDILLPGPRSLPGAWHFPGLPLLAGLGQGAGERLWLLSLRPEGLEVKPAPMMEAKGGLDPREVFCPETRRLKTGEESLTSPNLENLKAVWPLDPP
Procedure, shortened: as §1

ETS2 = target: T8, ETS2 (Homo sapiens, UniProt P15036 1-469)
T8 sequence: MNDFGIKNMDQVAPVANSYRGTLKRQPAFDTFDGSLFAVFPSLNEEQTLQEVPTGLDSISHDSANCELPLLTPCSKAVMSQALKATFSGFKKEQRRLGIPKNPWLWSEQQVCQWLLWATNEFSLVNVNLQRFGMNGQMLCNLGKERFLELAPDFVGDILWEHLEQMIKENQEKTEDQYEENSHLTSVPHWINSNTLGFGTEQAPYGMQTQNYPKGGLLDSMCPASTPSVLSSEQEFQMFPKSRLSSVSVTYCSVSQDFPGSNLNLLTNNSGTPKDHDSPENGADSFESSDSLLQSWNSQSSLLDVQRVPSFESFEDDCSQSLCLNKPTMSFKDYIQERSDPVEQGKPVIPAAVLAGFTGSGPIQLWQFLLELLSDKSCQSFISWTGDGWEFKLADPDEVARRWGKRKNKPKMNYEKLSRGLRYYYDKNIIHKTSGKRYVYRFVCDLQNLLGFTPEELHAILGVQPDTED
Procedure, shortened: as §1

SPDEF = target: T9, SPDEF (Homo sapiens, UniProt O95238 1-335)
T9 sequence: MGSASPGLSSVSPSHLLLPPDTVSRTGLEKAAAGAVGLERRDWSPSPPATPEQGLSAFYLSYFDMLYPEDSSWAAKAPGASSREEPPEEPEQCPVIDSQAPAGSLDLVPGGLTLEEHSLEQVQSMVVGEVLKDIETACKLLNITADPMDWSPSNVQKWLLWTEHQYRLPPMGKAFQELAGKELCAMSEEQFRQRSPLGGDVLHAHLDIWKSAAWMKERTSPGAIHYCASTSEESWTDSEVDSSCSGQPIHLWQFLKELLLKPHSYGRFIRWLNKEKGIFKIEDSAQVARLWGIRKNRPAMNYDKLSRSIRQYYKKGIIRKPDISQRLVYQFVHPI
Procedure, shortened: as §1

ETV7 = target: T10, ETV7 (Homo sapiens, UniProt Q9Y603 1-341)
T10 sequence: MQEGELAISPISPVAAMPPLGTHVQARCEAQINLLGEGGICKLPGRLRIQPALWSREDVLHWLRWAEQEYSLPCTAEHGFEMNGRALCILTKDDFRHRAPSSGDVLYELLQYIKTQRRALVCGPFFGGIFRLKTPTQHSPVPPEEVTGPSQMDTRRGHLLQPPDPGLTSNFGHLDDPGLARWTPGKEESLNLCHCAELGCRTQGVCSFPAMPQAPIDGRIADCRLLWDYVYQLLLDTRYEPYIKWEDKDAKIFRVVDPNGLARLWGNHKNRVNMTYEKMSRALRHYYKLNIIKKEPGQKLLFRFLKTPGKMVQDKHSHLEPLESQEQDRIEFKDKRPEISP
Procedure, shortened: as §1

ETV3 = target: T11, ETV3 (Homo sapiens, UniProt P41162-2 1-143)
T11 sequence: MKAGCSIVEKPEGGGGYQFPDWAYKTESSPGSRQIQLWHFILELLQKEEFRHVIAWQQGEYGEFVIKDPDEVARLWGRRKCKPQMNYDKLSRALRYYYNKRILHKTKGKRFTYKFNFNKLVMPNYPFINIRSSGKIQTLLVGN
Procedure, shortened: as §1

ETV6 = ETV6 (Homo sapiens, UniProt P41212 1-452)
ETV6, sequence (P41212 whole entry): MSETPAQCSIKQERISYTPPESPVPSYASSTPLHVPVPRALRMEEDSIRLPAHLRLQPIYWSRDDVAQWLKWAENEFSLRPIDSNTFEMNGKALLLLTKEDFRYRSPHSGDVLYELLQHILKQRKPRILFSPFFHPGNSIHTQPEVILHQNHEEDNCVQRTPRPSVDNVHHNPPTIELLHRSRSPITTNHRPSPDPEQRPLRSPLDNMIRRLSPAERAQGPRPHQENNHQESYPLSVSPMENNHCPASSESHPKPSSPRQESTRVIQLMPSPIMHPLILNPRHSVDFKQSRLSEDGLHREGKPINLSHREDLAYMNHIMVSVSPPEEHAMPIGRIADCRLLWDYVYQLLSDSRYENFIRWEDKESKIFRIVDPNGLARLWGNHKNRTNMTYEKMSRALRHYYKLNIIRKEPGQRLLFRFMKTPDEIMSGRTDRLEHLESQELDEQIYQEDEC
Procedure, shortened: as §1

ACACGG
binding signal (ELK1): 1.03 fold enrichment (6-mer frequency, TF over GST control) | binding signal (GABPA): 1.05 fold enrichment (6-mer frequency, TF over GST control) | binding signal (ELF1): 1.06 fold enrichment (6-mer frequency, TF over GST control) | binding signal (EHF): 1.05 fold enrichment (6-mer frequency, TF over GST control) | binding signal (SPIB): 1.1 fold enrichment (6-mer frequency, TF over GST control) | binding signal (ETV5): 1.04 fold enrichment (6-mer frequency, TF over GST control) | binding signal (SPIC): 1.06 fold enrichment (6-mer frequency, TF over GST control) | binding signal (ELF4): 1.05 fold enrichment (6-mer frequency, TF over GST control) | binding signal (ELK4): 1.07 fold enrichment (6-mer frequency, TF over GST control) | binding signal (ELF3): 1.06 fold enrichment (6-mer frequency, TF over GST control) | binding signal (ETV1): 1.1 fold enrichment (6-mer frequency, TF over GST control) | binding signal (ETV3L): 1.06 fold enrichment (6-mer frequency, TF over GST control) | binding signal (ETS2): 1.08 fold enrichment (6-mer frequency, TF over GST control) | binding signal (SPDEF): 1.17 fold enrichment (6-mer frequency, TF over GST control) | binding signal (ETV7): 1.03 fold enrichment (6-mer frequency, TF over GST control) | binding signal (ETV3): 1.13 fold enrichment (6-mer frequency, TF over GST control) | binding signal (ETV6): 1.06 fold enrichment (6-mer frequency, TF over GST control)
